SARS PLpro yeast: inhibitors of SARS-CoV papain-like protease in yeast | S. cerevisiae expressing SARS-CoV PLpro, growth rescue | Potency, µM (top dose mostly 32.9 µM), inactives show at the highest dose activity, positive = growth rescue, usual class: activators | 330,000 tested, 0.19% active | AID 485353; calls by dose curve; also: 0% is about no effect; nearly all actives have a fitted effect of over 55% in size
HCV inh: inhibitors of hepatitis C virus infection; Potency, µM (titrated, usually from 41.8 µM), for the others: at the highest dose activity change, negative = inhibition, usual class: inhibitors; Huh7.5.1 HCVcc-Cre infection, luciferase reporter, 44 h; 340,000 tested, 3.4% active; AID 651820; also: % is scaled to controls: 0 for no effect and ±100 for the full control effect
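Seed cells (1,000/well) for 4 h; treat with compound and infect with HCVcc-Cre, moi about 0.5. Incubate 44 h, then detect luciferase activity.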
Pf growth 96h: inhibits malaria parasite growth, 96 h. P. falciparum luciferase reporter growth, 96 h. Potency, µM (titrated, usually from 28.7 µM), for inactives: top-dose activity change, negative = inhibition, hits mostly inhibitors. 320,000 tested, 6.9% active; also: % is scaled to controls: 0 for no effect and ±100 for the full control effect
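P. falciparum expressing integrated firefly luciferase, in erythrocytes at 2% hematocrit, 0.05% parasitemia, incubated with compounds 96 h at 37 C, 5% CO2. Growth inhibition read as loss of luminescence; two-generation exposure targets delayed-death apicoplast inhibitors.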
AMA1-RON2 inh: AMA1-RON2 (P. falciparum) interaction inhibition; AlphaScreen AMA1-biotinylated RON2 peptide binding; Potency, µM (series often up to 58.2 µM), for inactives: at the highest dose activity change, negative = inhibition, hits mostly inhibitors; 360,000 tested, 0.2% active; AID 720542;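 also: 0% = vehicle wells and -100% = peptide control; nearly all actives have a fitted effect of over 45% in size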
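AMA1 (3D7) with his tag at 25 nM final met compounds first, then biotinylated RON2 peptide at 25 nM; detection used donor plus acceptor beads, 10 µg/mL apiece, read by AlphaScreen after 30 min at room temperature.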
Pf growth 48h: inhibits P. falciparum growth in the first generation, 48 h; P. falciparum luciferase growth in erythrocytes, 48 h; Potency, µM (doses to about 28.7 µM), inactives show at the highest dose activity change, negative = inhibition, hits mostly inhibitors; 310,000 tested, 5.9% active; also: % is scaled to controls: 0 for no effect and ±100 for the full control effect
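In quantitative HTS format, infected erythrocytes bearing luciferase-reporter parasites were treated for a single generation at 37 C. Luminescence after adding detection reagent served as the growth measure.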
NS1 function inh: influenza NS1 inhibition. 270,000 tested, 0.4% active. Potency, µM (doses to about 46.1 µM), for inactives: top-dose activity, positive = more growth. AID 2326; calls by dose curve; also: actives are rising curves; nearly all actives have a fitted effect of over 50% in size
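S. cerevisiae expressing influenza A NS1, grown in glucose, washed, then diluted 1:100 into pH 6.0 -URA galactose medium with 23 nl compound. Growth recovery read as OD600; NS1-free strain serves as control.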
Numbers without * were called inactive; ? = inconclusive; · = not tested or not shown; [ ] = dose if it differs, or a comment. Only some compounds are listed: those with a hit (about 12% of all), similar ones and a draw of the others. Unless noted, calls follow the shape of the dose curve; as a rule, active = well fitted curve in the direction sought with a large enough effect; inconclusive = small, poorly fitted or top-dose-only effect, or another doubt; inactive = no such curve, though single readings can be large; an effect the other way counts as inactive or inconclusive. Potency is read from the fitted curve at half-maximal effect.

SMILES	SARS PLpro yeast	HCV inh	Pf growth 96h	AMA1-RON2 inh	Pf growth 48h	NS1 function inh
CCn1c(=O)n(CC)c2cc(N3CCCC3)c(NC(=O)c3ccc(C)c([N+](=O)[O-])c3)cc21	6.4%	7.94µM*	2.9%	11.1%	-25.3%	-0.1%
CCOC(=O)CCCc1ccc(/C(C)=N/NC(N)=S)cc1	20.7%	?	?	35.8%	?	-53.3%
CC12CCC(C(=O)NC3CCCCC3)([C@H](Br)C1=O)C2(C)C (stereo partly specified)	-0.5%	12.1%	29.5%	-6.4%	37.6%	0.7%
O=C1NC(=O)C(c2ccccc2)(C2CCCC2)N1 (stereo unspecified)	·	-2.1%	·	4.9%	·	·
CN(C)CCNS(=O)(=O)c1ccc(N2CCc3ccccc32)c([N+](=O)[O-])c1	7.9%	10µM*	?	?	?	1.6%
COCCn1c(C)cc(C2=NNC(=Nc3ccc(OC)cc3)SC2)c1C	-6.2%	-19.1%	3.7µM*	10.5%	13.1µM*	?
COc1ccc(C2=Nn3c(nnc3C3CCCCC3)SC2)cc1OC	14.1%	?	4.65µM*	-5.0%	·	-2.2%
O=[N+]([O-])c1ccc2nc(-c3ccccc3)n(OCc3ccc(Cl)cc3)c2c1	-1.8%	?	13.1µM*	-22.1%	30.3%	-80.6%
C=CCn1c(=O)c2c(nc3n2CC(C)CN3CCc2ccccc2)n(C)c1=O (stereo unspecified)	3.0%	-27.2%	?	-2.3%	-9.2%	-10.6%
O=C(NC1CCCCC1)c1cc(-c2ccco2)on1	-4.2%	5.8%	11.7µM*	-8.2%	72.2%	-7.4%
COc1ccc(CNC(=O)CN(Cc2ccc(F)cc2)C(=O)c2csnn2)cc1	-0.4%	-21.5%	6.6%	4.8%	-11.9%	-1.8%
Cc1c(C(=O)Nc2nc(-c3ccccn3)cs2)oc2ccccc12	0.3%	2.82µM*	?	23.2%	6.57µM*	·
Cc1cccc(OCC(=O)N/N=C\c2cc3c(cc2[N+](=O)[O-])OCO3)c1C	-0.2%	11.2µM*	?	2.6%	·	-2.3%
CCS(=O)(=O)N1Cc2cc(C(=O)NCCOC)nc(-c3cccc(-c4ccncc4)c3)c2[C@H]1CCO	·	·	·	1.3%	·	·
C=C(C)CNC(=S)N1CCN(C(c2ccccc2)c2ccccc2)CC1	-1.1%	0.3%	0.4%	-4.5%	?	·
CCOC(=O)/C(C#N)=C\c1c(OCC)n(CC)c2ccccc12	-24.8%	?	11.7µM*	-23.5%	?	-5.6%
COc1ccc(CCNS(=O)(=O)c2cc3c4c(c2)CC(=O)N4CCC3)cc1	-3.5%	-10.9%	-6.3%	-1.7%	9.28µM*	15.7%
CS(=O)(=O)N1CCC(C(=O)Nc2cc(Cl)c(Cl)cc2Cl)CC1	6.6%	11.7%	2.08µM*	-1.7%	-9.1%	7.8%
COc1cc(C(C(=O)NC2CCCCC2)N(Cc2cccs2)C(=O)Cc2c[nH]c3ccccc23)cc(OC)c1OC (stereo unspecified)	-7.4%	?	8.28µM*	-5.7%	9.28µM*	10.6%
CC12CCC(c3c(C(=O)N4CCOCC4)nn(-c4ccccc4)c31)C2(C)C (stereo unspecified)	1.9%	3.7%	1.31µM*	4.5%	?	·
O=c1c(Cl)c(NCCCO)cnn1-c1nc2ccccc2[nH]1	-31.6%	10µM*	462.5%	9.5%	348.3%	-210.8%
C/C(=N\Nc1ncc(Cl)cc1Cl)c1ccc(C#N)cc1	-4.9%	-9.8%	11.2%	?	74.3%	·
COc1ccc(CCNC(=O)CCS(=O)(=O)c2ccc3nc(C)sc3c2)cc1OC	-0.4%	-2.8%	1.3%	0.1%	15.8%	-0.2%
O=S(=O)(c1cnc(Cl)c(Cl)c1)N1CCN(c2ncccn2)CC1	-1.7%	-71.2%	?	7.2%	-24.0%	3.3%
CC(C)N(CC(=O)O)CC(=O)O	·	·	·	·	·	1.8%
SMILES	SARS PLpro yeast	HCV inh	Pf growth 96h	AMA1-RON2 inh	Pf growth 48h	NS1 function inh
Cc1ccc(NC(=O)CCNS(=O)(=O)c2ccc3c(c2)oc(=O)n3C)c(C)c1	6.1%	17.5%	11.7µM*	-2.0%	?	-0.7%
COc1ccccc1NC(=O)C(C)OC(=O)C1CCC(C(C)(C)C)CC1 (stereo unspecified)	-13.1%	-7.3%[8.37 µM]	14.7µM*	8.8%	2.94µM*	·
COc1ccc(C(=O)c2cc(C(C)=O)c(Nc3ccccc3)s2)cc1	-9.7%	3.16µM*	?	-0.9%[2.32 µM]	-10.8%	-7.3%
O=C(N/N=C/C(Cl)=C/c1ccc([N+](=O)[O-])cc1)C(=O)Nc1ccc(C(=O)O)cc1	0.0%	-20.2%	?	45.9%	11.7µM*	4.4%
CCOc1ccc(Nc2cc(=O)oc3ccccc23)cc1	-4.0%	-27.0%	1.65µM*	-6.3%	1.31µM*	-35.2%
O=C(CSC1=NNC(c2ccccn2)S1)Nc1ccccc1 (stereo unspecified)	?	14.1µM*	?	-82.3%	?	-110.5%
CCOC(=O)C1(S(=O)(=O)c2ccccc2)CCN(Cc2ccc(Cl)cc2)CC1	-4.4%	-13.7%	7.38µM*	-5.1%	?	-64.9%
Cc1cc(C(=O)Nc2nc3c(s2)CCCC3)cs1	3.0%	12.6µM*	-14.0%	11.7%	-37.8%	1.4%
CCOc1ccc(N2C(=O)CNC2=S)cc1	-4.4%	8.3%	?	66.9%	-1.7%	6.1%
Cc1cc(=O)c2cc(Br)ccc2n1CC(=O)NCc1ccccc1	0.3%	12.6µM*	?	-12.3%	-12.1%	-2.4%
COC(=O)[C@H](CC(C)C)N(Cc1ccccc1)S(=O)(=O)N(Cc1ccccc1)[C@@H](CC(C)C)C(=O)OC	-13.7%	6.7%	·	-1.0%	·	·
NC(=O)c1nn(CC(=O)Nc2cccc(S(=O)(=O)N3CCCC3)c2)c(=O)c2ccccc12	4.2%	11.2µM*	?	9.3%	?	·
O=C(CC1CCCCC1)Nc1ncn[nH]1	-4.2%	29.9%	2.94µM*	-4.7%	0.0%	5.7%
C[C@@H]1CN([C@H](C)CO)C(=O)c2cc(NC(=O)Nc3ccc(C(F)(F)F)cc3)ccc2O[C@H]1CN(C)S(=O)(=O)c1ccc(Cl)cc1	4.0%	?	·	7.1%	·	·
CN(C)C(=O)C12CCC(C)(C(=O)C1Br)C2(C)C (stereo unspecified)	0.0%	28.4%	-0.2%	9.7%	5.8%	1.5%
Cc1ccc2cc(CN(CCN(C)C)C(=O)Nc3ccc(Cl)cc3)c(=O)[nH]c2c1	-0.9%	6.31µM*	136.2%	7.9%	24.0%	-2.6%
CCN(C(=O)CSc1ncccn1)c1cccc2ccccc12	0.6%	-4.8%	·	14.4%	·	·

High-throughput results as filed in PubChem.
